Of roughly 8,800 targets only a part is listed; those with a hit were picked by preference. About 0.5% of all pairs of compound and target were hits.
Key:
Assay in all cases: log2 fold change, soluble protein after heating vs DMSO (PISA); higher = thermal stabilisation; K562 lysate, 10 uM; active = over 0.2 and 3.5 SD of the protein, either way, in both replicates (recomputed)
[1] = compound: C#Cc1cccc(Nc2ncnc3cc(OCCOC)c(OCCOC)cc23)c1 [erlotinib]
Procedure, shortened: (§1)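 The values are log-two fold changes in thermal stability compared with solvent controls and come from duplicates. They were obtained by TMTpro 16plex LC-MS/MS, with channel sums equalised, on the supernatant after 21,000xg for 90 min. That supernatant came from crude K562 extract at 1 mg/mL protein treated with 10 μM compound for 30 min, heated for 3 min across 48°C-58°C, pooled and brought to 0.5% NP-40 at 4°C.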

[2] = compound: C/C(=N\NC(=O)C1=CC(=CC=C1)S(=O)(=O)N2CCOCC2)/C3=C(C=CC(=C3)Cl)O
Procedure, shortened: as §1

[3] = compound: C1=CC(=CC=C1C2=NC3=C(N2)C=C(C=C3)C(=O)N)OC4=CC=C(C=C4)Cl
Procedure, shortened: as §1

[4] = compound: C1=CC2=C(C=CC(=C2)/C=C\3/C(=O)NC(=NCC4=CC=CS4)S3)N=C1
Procedure, shortened: as §1

[5] = compound: C1=CC2=NC=CN=C2C=C1/C=C/3\C(=O)NC(=O)S3
Procedure, shortened: as §1

[6] = compound: C1=CC=C(C=C1)C2=NC(=C(N2)C3=CC=NC=C3)C4=CC(=C(C=C4)Cl)O
Procedure, shortened: as §1

[7] = compound: C1=CC=C2C(=C1)C3=NNC4=CC=CC(=C43)C2=O
Procedure, shortened: as §1

[8] = compound: C1CCN(C1)C(=O)NC2=CC=CC(=C2)NC3=NC=C(C(=N3)NCCC4=CN=CN4)Br
Procedure, shortened: as §1

[9] = compound: C1CN(CCC1(CC2=CC=C(C=C2)Cl)N)C3=NC=NC4=C3C=CN4
Procedure, shortened: as §1

[10] = compound: C1COCCN1CCN2C3=CC=CC=C3N=C2NC(=O)C4=CC(=CC=C4)[N+](=O)[O-] [IRAK-1-4 Inhibitor I]
Procedure, shortened: as §1

Measured: log2 fold change

OSBP (UniProt P22059)
inactive: [1] -0.023 | [2] -0.056 | [3] 0.037 | [4] -0.006 | [5] 0.017 | [6] -0.031 | [7] -0.031 | [8] -0.016 | [9] 0.016 | [10] -0.112

OLA1 (UniProt Q9NTK5)
inactive: [1] 0.038 | [2] 0.031 | [3] 0.029 | [4] -0.02 | [5] 0.02 | [6] 0.007 | [7] -0.048 | [8] 0.022 | [9] 0.02 | [10] -0.02

NARF (UniProt Q9UHQ1)
Sequence of UniProt Q9UHQ1 (Q9UHQ1 whole entry, looked up): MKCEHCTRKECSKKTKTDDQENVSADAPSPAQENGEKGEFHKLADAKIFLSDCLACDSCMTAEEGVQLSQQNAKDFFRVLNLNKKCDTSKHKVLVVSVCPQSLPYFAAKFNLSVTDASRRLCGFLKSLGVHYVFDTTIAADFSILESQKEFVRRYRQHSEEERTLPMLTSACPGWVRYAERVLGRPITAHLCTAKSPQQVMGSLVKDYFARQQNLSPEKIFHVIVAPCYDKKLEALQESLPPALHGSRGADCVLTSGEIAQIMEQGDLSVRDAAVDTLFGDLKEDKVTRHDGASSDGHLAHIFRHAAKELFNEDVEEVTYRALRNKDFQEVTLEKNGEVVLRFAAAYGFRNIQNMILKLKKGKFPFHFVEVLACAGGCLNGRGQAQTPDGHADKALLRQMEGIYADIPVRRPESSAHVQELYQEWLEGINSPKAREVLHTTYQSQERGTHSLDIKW
inactive: [1] 0.005 | [2] 0.006 | [3] 0.042 | [4] 0.007 | [5] -0.005 | [6] 0.004 | [7] 0.004 | [8] -0.009 | [9] -0.021 | [10] -0.009

NEBL isoform 2 (UniProt O76041)
inactive: [1] 0 | [2] 0.081 | [3] 0.045 | [4] 0.012 | [5] 0.016 | [6] 0.015 | [7] 0.003 | [8] -0.007 | [9] -0.006 | [10] -0.005

NCOR2 (UniProt C9J0Q5)
inactive: [1] 0.044 | [2] 0.033 | [3] 0.04 | [4] -0.082 | [5] -0.008 | [6] 0.054 | [7] -0.173 | [8] -0.002 | [9] 0.049 | [10] 0.032

NAP1L5 (UniProt Q96NT1)
inactive: [1] -0.003 | [2] -0.023 | [3] 0.017 | [4] -0.014 | [5] -0.014 | [6] 0.084 | [7] -0.116 | [8] -0.057 | [9] 0 | [10] -0.059

NUCB2 (UniProt P80303)
inactive: [1] -0.003 | [2] 0.018 | [3] 0.014 | [4] -0.018 | [5] 0.011 | [6] -0.015 | [7] -0.017 | [8] 0.003 | [9] 0.003 | [10] 0.007

MYCBP2 (UniProt O75592)
inactive: [1] 0.01 | [2] 0 | [3] 0.031 | [4] 0.008 | [5] -0.008 | [6] 0.031 | [7] -0.023 | [8] 0.004 | [9] 0.03 | [10] 0.022

NUP133 (UniProt Q8WUM0)
Sequence of UniProt Q8WUM0 (Q8WUM0 whole entry, looked up): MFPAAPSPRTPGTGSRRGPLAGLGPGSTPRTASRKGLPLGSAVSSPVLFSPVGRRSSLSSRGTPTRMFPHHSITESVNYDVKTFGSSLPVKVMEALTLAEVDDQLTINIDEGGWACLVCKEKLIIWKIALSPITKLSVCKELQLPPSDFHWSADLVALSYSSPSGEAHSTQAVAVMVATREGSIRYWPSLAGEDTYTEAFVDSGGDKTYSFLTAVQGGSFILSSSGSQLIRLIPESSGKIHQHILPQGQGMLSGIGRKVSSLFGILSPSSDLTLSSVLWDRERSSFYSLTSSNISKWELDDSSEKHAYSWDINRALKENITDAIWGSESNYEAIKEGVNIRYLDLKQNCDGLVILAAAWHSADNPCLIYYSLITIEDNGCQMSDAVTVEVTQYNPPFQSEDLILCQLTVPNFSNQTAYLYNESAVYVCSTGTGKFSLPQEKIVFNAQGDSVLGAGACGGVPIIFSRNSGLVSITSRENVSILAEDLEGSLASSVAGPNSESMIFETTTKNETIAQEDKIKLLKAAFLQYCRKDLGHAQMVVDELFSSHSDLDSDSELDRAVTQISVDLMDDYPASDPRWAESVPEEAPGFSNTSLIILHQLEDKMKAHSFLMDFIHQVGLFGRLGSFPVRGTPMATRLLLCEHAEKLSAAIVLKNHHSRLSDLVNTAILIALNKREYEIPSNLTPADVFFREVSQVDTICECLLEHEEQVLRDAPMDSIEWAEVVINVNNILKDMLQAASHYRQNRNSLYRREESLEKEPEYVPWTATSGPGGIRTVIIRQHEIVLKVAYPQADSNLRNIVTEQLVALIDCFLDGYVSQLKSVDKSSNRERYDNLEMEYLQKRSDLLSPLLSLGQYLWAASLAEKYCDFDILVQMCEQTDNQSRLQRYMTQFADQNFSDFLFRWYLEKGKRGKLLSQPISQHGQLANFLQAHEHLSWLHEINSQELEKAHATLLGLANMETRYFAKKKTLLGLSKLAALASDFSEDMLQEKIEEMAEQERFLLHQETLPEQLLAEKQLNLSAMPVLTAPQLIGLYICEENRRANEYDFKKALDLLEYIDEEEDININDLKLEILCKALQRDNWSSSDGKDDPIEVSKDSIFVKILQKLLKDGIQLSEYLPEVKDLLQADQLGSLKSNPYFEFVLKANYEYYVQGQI
inactive: [1] 0.01 | [2] -0.016 | [3] 0.006 | [4] 0.019 | [5] -0.018 | [6] 0.017 | [7] -0.023 | [8] -0.04 | [9] 0.015 | [10] 0.026

MTOR (UniProt P42345)
inactive: [1] 0.02 | [2] 0.031 | [3] -0.058 | [4] -0.022 | [5] 0.038 | [6] 0.025 | [7] -0.018 | [8] -0.012 | [9] 0.003 | [10] 0.006

NUP93 (UniProt Q8N1F7)
inactive: [1] 0.025 | [2] 0.058 | [3] -0.042 | [4] 0.021 | [5] 0.032 | [6] -0.022 | [7] -0.049 | [8] 0.002 | [9] 0.015 | [10] -0.022

NIT2 (UniProt Q9NQR4)
inactive: [1] -0.048 | [2] 0.001 | [3] 0.014 | [4] 0.009 | [5] 0.007 | [6] -0.03 | [7] 0.032 | [8] -0.006 | [9] 0.015 | [10] 0.067

OSBPL3 isoform 2 (UniProt Q9H4L5)
inactive: [1] 0.292 | [2] 0.206 | [3] 0.038 | [4] 0.079 | [5] -0.04 | [6] 0.189 | [7] 0.135 | [8] -0.001 | [9] -0.018 | [10] -0.183

MRPL53 (UniProt Q96EL3)
inactive: [1] -0.036 | [2] -0.103 | [3] 0.042 | [4] 0.014 | [5] -0.004 | [6] -0.015 | [7] -0.049 | [8] -0.07 | [9] 0.096 | [10] 0.026

NELFCD (UniProt Q8IXH7)
inactive: [1] 0.034 | [2] 0.015 | [3] 0.007 | [4] 0.031 | [5] -0.019 | [6] -0.019 | [7] -0.044 | [8] -0.004 | [9] 0.023 | [10] -0.036

N4BP2 (UniProt Q86UW6)
Sequence of UniProt Q86UW6 (Q86UW6 whole entry, looked up): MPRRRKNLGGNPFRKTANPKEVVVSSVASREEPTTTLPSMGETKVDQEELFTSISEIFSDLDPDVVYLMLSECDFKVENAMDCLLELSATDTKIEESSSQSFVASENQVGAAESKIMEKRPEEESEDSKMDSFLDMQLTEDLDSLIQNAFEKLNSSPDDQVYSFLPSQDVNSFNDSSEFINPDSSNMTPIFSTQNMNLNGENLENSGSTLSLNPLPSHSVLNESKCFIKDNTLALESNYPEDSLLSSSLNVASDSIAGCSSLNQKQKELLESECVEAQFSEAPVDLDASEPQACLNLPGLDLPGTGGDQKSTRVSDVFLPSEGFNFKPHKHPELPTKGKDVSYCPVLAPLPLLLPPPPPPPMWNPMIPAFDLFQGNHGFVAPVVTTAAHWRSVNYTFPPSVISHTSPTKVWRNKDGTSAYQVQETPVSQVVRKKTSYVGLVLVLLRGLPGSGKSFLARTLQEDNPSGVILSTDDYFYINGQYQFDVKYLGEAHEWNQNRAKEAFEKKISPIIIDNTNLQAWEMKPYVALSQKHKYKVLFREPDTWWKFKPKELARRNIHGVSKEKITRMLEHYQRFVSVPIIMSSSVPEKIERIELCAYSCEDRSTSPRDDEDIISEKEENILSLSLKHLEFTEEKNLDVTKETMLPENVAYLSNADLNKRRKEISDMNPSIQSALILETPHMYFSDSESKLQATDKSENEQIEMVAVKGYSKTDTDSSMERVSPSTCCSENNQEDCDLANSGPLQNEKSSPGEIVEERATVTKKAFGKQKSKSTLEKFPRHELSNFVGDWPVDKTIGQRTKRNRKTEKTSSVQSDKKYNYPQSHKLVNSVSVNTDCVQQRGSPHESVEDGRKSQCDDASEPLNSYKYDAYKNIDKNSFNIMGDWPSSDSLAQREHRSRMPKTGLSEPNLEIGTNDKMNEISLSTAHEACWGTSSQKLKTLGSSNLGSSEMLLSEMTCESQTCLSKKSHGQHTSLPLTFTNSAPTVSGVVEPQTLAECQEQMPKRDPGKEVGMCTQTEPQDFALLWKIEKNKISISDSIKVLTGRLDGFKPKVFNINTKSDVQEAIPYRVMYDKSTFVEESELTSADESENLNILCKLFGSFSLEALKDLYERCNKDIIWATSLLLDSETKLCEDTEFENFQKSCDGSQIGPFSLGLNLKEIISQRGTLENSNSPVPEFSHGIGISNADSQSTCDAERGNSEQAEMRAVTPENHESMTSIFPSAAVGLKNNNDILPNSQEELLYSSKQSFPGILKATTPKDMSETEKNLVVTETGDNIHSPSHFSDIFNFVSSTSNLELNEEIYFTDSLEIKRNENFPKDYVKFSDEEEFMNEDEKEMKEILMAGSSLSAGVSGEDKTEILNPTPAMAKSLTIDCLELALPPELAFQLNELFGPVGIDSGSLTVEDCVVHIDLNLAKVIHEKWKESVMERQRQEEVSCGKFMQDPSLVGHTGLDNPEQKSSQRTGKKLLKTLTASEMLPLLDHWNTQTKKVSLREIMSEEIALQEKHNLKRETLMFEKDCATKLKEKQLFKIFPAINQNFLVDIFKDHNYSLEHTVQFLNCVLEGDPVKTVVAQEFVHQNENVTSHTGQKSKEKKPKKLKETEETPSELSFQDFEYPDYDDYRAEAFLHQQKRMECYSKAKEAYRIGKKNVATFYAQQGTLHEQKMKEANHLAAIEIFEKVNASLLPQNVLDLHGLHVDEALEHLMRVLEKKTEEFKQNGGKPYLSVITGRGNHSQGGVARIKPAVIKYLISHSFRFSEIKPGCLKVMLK
inactive: [1] 0.04 | [2] -0.029 | [3] -0.09 | [4] 0.069 | [5] -0.015 | [6] 0.001 | [7] 0.106 | [8] -0.021 | [9] -0.068 | [10] -0.022

NUB1 (UniProt Q9Y5A7)
inactive: [1] 0.049 | [2] 0.055 | [3] -0.003 | [4] -0.015 | [5] 0.002 | [6] 0.054 | [7] 0.023 | [8] -0.022 | [9] -0.023 | [10] -0.02

MRPS12 (UniProt O15235)
inactive: [1] -0.015 | [2] -0.058 | [3] 0 | [4] -0.044 | [5] -0.016 | [6] 0.019 | [7] -0.251 | [8] -0.004 | [9] -0.127 | [10] 0.043

NUP210 (UniProt Q8TEM1)
inactive: [1] -0.018 | [2] -0.019 | [3] -0.049 | [4] 0.036 | [5] -0.004 | [6] -0.046 | [7] -0.157 | [8] -0.008 | [9] -0.001 | [10] -0.009

NUF2 (UniProt Q9BZD4)
Sequence of UniProt Q9BZD4 (Q9BZD4 whole entry, looked up): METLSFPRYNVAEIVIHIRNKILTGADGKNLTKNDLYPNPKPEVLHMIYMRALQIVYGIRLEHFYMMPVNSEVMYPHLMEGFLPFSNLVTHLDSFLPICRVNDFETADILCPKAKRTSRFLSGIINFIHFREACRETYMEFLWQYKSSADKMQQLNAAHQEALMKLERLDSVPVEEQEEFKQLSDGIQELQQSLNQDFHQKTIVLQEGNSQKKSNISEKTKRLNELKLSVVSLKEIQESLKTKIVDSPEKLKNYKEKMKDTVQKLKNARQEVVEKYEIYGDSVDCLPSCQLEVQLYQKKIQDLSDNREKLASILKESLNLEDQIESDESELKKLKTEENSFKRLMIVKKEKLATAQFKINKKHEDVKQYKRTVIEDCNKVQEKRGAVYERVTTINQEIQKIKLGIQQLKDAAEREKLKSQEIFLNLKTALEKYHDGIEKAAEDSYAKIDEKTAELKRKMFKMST
inactive: [1] 0.009 | [2] 0.006 | [3] -0.012 | [4] 0.03 | [5] -0.002 | [6] -0.047 | [7] -0.047 | [8] -0.039 | [9] -0.004 | [10] -0.039

NQO1 (UniProt P15559)
Sequence of UniProt P15559 (P15559 whole entry, looked up): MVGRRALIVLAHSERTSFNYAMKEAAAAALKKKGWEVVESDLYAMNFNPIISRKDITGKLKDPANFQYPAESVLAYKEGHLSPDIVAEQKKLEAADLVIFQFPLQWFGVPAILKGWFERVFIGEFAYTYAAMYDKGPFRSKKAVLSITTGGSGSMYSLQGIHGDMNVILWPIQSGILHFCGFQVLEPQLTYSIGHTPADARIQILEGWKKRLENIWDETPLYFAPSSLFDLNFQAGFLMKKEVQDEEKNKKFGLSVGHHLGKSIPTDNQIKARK
inactive: [1] -0.033 | [2] 0.081 | [3] 0.055 | [4] -0.08 | [5] -0.02 | [6] -0.022 | [7] -0.192 | [8] 0.005 | [9] 0.006 | [10] -0.017

MTHFD1L (UniProt B7ZM99)
inactive: [1] 0.026 | [2] -0.001 | [3] 0 | [4] -0.007 | [5] 0.033 | [6] -0.006 | [7] -0.057 | [8] -0.004 | [9] 0.002 | [10] -0.013

NBN (UniProt O60934)
inactive: [1] -0.026 | [2] 0.068 | [3] 0.051 | [4] -0.004 | [5] -0.024 | [6] 0.013 | [7] -0.044 | [8] -0.005 | [9] 0.013 | [10] 0.007

NSL1 (UniProt Q96IY1)
inactive: [1] 0.01 | [2] -0.004 | [3] 0.015 | [4] -0.001 | [5] -0.002 | [6] 0.01 | [7] 0.077 | [8] 0.001 | [9] -0.015 | [10] 0.026

OGFOD2 (UniProt Q6N063)
inactive: [1] 0.034 | [2] -0.151 | [3] -0.093 | [4] -0.074 | [5] 0.022 | [6] -0.034 | [7] 0.001 | [8] 0.003 | [9] 0.006 | [10] -0.04

NADK2 (UniProt Q4G0N4)
inactive: [1] 0.005 | [2] -0.024 | [3] 0.011 | [4] 0.104 | [5] -0.026 | [6] -0.003 | [7] -0.017 | [8] -0.019 | [9] 0.031 | [10] 0.025

OPA1 isoform 2 (UniProt O60313)
Sequence of UniProt O60313 (O60313 whole entry, looked up): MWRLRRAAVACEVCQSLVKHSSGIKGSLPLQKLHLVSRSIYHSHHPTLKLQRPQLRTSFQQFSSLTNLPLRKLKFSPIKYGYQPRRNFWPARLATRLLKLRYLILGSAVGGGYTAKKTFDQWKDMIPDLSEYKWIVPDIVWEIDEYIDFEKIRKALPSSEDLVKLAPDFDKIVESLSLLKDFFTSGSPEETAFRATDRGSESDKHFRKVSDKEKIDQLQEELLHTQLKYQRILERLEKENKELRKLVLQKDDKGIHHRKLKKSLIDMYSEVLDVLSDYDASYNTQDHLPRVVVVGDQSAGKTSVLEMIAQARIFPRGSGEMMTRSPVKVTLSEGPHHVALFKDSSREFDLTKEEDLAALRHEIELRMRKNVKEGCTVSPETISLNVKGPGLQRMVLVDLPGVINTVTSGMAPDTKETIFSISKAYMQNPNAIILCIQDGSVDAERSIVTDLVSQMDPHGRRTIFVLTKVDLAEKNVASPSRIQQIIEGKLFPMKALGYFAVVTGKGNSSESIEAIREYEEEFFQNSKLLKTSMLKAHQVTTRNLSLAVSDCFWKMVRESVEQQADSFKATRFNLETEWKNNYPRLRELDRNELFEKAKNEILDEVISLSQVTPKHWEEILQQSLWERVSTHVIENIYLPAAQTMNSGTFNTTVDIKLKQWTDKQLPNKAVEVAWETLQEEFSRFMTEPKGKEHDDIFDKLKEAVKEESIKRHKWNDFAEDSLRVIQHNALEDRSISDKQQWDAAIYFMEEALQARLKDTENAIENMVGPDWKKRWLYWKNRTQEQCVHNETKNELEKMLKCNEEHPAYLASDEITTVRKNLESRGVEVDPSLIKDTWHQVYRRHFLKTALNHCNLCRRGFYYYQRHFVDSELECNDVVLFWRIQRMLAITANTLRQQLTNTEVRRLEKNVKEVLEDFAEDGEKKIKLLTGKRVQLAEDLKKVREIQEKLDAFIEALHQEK
inactive: [1] 0.003 | [2] 0.03 | [3] -0.078 | [4] 0.024 | [5] 0.01 | [6] -0.022 | [7] -0.026 | [8] -0.015 | [9] 0.021 | [10] 0.003
